The values that follow come from PubChem BioAssay (NCI).

Each structure is given as a SMILES string. Compounds without any hit were thinned out: in the full panel of roughly 83,000, 20% have a hit.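 Activity criterion: percent growth below 10, measured after cells in 96-well plates were exposed to a single compound concentration for 48 hours.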 Values without a mark were called inactive. Active and inactive are the calls of the source.

What all share (test): NCI-60 one-dose screen, 48 h (100 = growth as untreated, 0 = no growth, -100 = all killed)
Details in all cases: 10 µM unless noted

Experiment [1] deals with HCT-15 colon.
Experiment [2] concerns HT29 colon.
Experiment [3] has as its system SNB-19 CNS.
Experiment [4] concerns U251 CNS.
In experiment [5] the test system is PC-3 prostate.
The subject of experiment [6] is UACC-62 melanoma.
In experiment [7] the test system is LOX IMVI melanoma.
For experiment [8], the system named is SK-MEL-28 melanoma.
Experiment [9] deals with SK-MEL-2 melanoma.
In experiment [10] the test system is EKVX NSCLC.
Experiment [11] has as its system SN12C renal.
Experiment [12] concerns UO-31 renal.
The test system of experiment [13] is TK-10 renal.
In experiment [14] the test system is ACHN renal.
The test system of experiment [15] is CAKI-1 renal.
In experiment [16] the test system is CCRF-CEM leukemia.
Experiment [17] has as its system MOLT-4 leukemia.
Experiment [18] deals with SK-MEL-5 melanoma.
In experiment [19] the test system is A498 renal.

Consider `COc1cccc(/C=C2\Oc3cc(OCCCN4CCCC4)ccc3C2=O)c1OC`, for which the growth in [1] is 76.2%; in [2], 48.6%; in experiment [3], 102%; in experiment [4] it was 93.2%; in experiment [5] it was 91.9%; in experiment [6] it was 98.9%. Also, the growth is 89.2% in experiment [7]; 105% in experiment [8]; 105% in experiment [9]; 93% in [10]; 95.2% in experiment [11]; 79.3% in experiment [12]. For the same compound, the growth is 104% in [13]; 102% in experiment [14]; 93.1% in [15]; 85.1% in experiment [16]; 91.5% in experiment [17].
Regarding `Cc1ccc(-c2cc3nc(C(Cl)Cl)nc(-c4ccccc4C)n3n2)cc1`, the growth was 33.2% in experiment [1]; 8.13% (active) in [2]; 70.2% in [3]; 46.3% in [4]; 43.1% in experiment [5]; 82.6% in experiment [18]. Moreover, the growth was 59.7% in experiment [6]; 94.5% in [9]; 71.1% in experiment [10]; 86.7% in experiment [11]; 75.3% in [12]; 54.8% in experiment [13]. Further, the growth was 49.1% in experiment [14]; 48.1% in experiment [15]; 74.4% in experiment [19]; 96.1% in experiment [16]; 62.9% in experiment [17].
With `COc1ccc(-c2ccc(-c3ccc(-c4ccc(C(=N)N)cc4)s3)s2)cc1OC`, the growth in experiment [1] was -68.8% (active); in experiment [2], -60.2% (active); in experiment [3], 87.7%; in experiment [4], 46.4%; in experiment [5], 70.6%; in experiment [18], 93.8%. Further, the growth in [6] is 94.1%; in experiment [8], 93%; in [9], 105%; in [10], -8.09% (active); in experiment [11], 91.7%; in experiment [12] it was 74.4%. For the same compound, the growth is -78.8% (active) in experiment [13]; 95.5% in experiment [14]; 93.2% in [15]; 48.6% in experiment [19]; 14.6% in experiment [17].
`COc1ccc(OC)c(/C=C2\Oc3cc(OCCCN4CCCC4)ccc3C2=O)c1`: the growth was 20% in [1]; 10.3% in experiment [2]; 82.1% in [3]; 74.2% in [4]; 82.9% in [5]; 95.9% in experiment [6]. In addition, the growth in experiment [7] is 12%; in experiment [8], 87.4%; in experiment [9], 104%; in [10], 80.4%; in experiment [11] it was 76.2%; in [12], 56.7%. The growth in experiment [13] is 99.8%; in [14], 78.2%; in experiment [15], 82%; in [16] it was 50.8%; in experiment [17], 54.8%.
Take `N=C(N)c1ccc(-c2ccc(-c3cncc4ccccc34)s2)cc1F`: the growth was -80.6% (active) in experiment [1]; -91.7% (active) in experiment [2]; -76.1% (active) in experiment [3]; -92.3% (active) in experiment [4]; -93.6% (active) in [5]; -99.1% (active) in experiment [18]. The growth in experiment [6] is -91.3% (active); in experiment [8] it was 85.7%; in experiment [9], -40.4% (active); in experiment [10] it was -77% (active); in experiment [11], -93.1% (active); in experiment [12], -87.3% (active). The growth in experiment [13] was -91.2% (active); in [14] it was -97.5% (active); in experiment [15], -87.5% (active); in experiment [19], 73.8%; in experiment [17], -24.6% (active).
Consider `CC(=O)Oc1csc(N(C(C)=O)c2cccc(C(F)(F)F)c2)n1`, for which the growth in [1] was 94.4%; in [2] it was 102%; in [3], 97.8%; in experiment [4], 88.3%; in experiment [5], 85.6%; in [6], 89.2%. The growth in experiment [7] was 92.3%; in [8] it was 103%; in experiment [9] it was 96.7%; in [10], 46.1%; in [11] it was 89.6%; in experiment [12], 91%. In addition, the growth in experiment [13] was 108%; in [14], 102%; in [15], 98.4%; in [19] it was 85.2%; in experiment [16] it was 60.9%; in [17], 104%.
Consider `c1ccc(-c2nc(N3CCNCC3)c3nc(-c4ccccc4)oc3n2)cc1`, for which the growth in experiment [1] is -81.3% (active); in experiment [2], -86.6% (active); in experiment [3], 5.98% (active); in experiment [4], -93.5% (active); in experiment [5], -62.3% (active); in [18], 36.2%. Besides, the growth in [6] is -92.8% (active); in [8] it was 101%; in experiment [9] it was 93.3%; in experiment [10] it was 74.3%; in experiment [11], -92.2% (active); in experiment [12], -91.6% (active). Moreover, the growth was -85.3% (active) in experiment [13], -99.2% (active) in experiment [14], 80.6% in [19] and -34.6% (active) in experiment [17].
Take `Oc1ccc2cc(Br)ccc2c1-c1c(O)ccc2cc(Br)ccc12`: the growth in experiment [1] is 67.7%; in [2] it was 11.2%; in experiment [3], 78.3%; in experiment [4], 65%; in experiment [5], 42.1%; in experiment [6], 61.4%. Besides, the growth is 61.8% in experiment [7]; 65.5% in experiment [8]; 74.9% in experiment [9]; 57.6% in experiment [10]; 60.7% in [11]; 24.3% in experiment [12]. Also, the growth in [13] was 52%; in [14], 23.1%; in experiment [15], 40.2%; in experiment [19], 72%; in experiment [16], 45%; in experiment [17], 40.2%.
With `COC(=O)[C@]12CC[C@@H](C)[C@H](C)[C@@H]1C1=CC[C@@H]3[C@@]4(C)C(C=O)=C[C@@](C)(COC(=O)c5ccco5)[C@@H]4[C@H](O)C[C@@]3(C)[C@]1(C)CC2`, the growth is -78.3% (active) in experiment [1]; -64.4% (active) in experiment [2]; 7.8% (active) in [3]; -76.8% (active) in experiment [4]; -8% (active) in [5]; -94.9% (active) in experiment [18]. Besides, the growth was -91.4% (active) in experiment [7]; -44.4% (active) in experiment [9]; -18.1% (active) in experiment [10]; -19.7% (active) in experiment [11]; -76.3% (active) in experiment [12]; 11.5% in experiment [13]. For the same compound, the growth is -47.7% (active) in experiment [14]; -6.76% (active) in experiment [15]; -2.1% (active) in [19]; -24.1% (active) in experiment [16]; -0.738% (active) in [17].
